Measurements as given in the supplement of paper PMC11732987, “Enantioselective OTUD7B fragment discovery through chemoproteomics screening and high-throughput optimisation” (Communications Chemistry, 2025).

How the values were obtained:
Test in all cases: log2 ratio of Biotin-Ahx-Ub-VS probe labelling (fragment/DMSO); higher = less target engagement (more negative = stronger competition), active = hit call of the paper (q ≤ 0.05, log2 ratio ≤ -1)
Conditions in all cases: compound concentration: 200 uM; treatment time: 3 h
USP19 = biological target: T1, USP19 (UniProt O94966)
T1 sequence (whole entry): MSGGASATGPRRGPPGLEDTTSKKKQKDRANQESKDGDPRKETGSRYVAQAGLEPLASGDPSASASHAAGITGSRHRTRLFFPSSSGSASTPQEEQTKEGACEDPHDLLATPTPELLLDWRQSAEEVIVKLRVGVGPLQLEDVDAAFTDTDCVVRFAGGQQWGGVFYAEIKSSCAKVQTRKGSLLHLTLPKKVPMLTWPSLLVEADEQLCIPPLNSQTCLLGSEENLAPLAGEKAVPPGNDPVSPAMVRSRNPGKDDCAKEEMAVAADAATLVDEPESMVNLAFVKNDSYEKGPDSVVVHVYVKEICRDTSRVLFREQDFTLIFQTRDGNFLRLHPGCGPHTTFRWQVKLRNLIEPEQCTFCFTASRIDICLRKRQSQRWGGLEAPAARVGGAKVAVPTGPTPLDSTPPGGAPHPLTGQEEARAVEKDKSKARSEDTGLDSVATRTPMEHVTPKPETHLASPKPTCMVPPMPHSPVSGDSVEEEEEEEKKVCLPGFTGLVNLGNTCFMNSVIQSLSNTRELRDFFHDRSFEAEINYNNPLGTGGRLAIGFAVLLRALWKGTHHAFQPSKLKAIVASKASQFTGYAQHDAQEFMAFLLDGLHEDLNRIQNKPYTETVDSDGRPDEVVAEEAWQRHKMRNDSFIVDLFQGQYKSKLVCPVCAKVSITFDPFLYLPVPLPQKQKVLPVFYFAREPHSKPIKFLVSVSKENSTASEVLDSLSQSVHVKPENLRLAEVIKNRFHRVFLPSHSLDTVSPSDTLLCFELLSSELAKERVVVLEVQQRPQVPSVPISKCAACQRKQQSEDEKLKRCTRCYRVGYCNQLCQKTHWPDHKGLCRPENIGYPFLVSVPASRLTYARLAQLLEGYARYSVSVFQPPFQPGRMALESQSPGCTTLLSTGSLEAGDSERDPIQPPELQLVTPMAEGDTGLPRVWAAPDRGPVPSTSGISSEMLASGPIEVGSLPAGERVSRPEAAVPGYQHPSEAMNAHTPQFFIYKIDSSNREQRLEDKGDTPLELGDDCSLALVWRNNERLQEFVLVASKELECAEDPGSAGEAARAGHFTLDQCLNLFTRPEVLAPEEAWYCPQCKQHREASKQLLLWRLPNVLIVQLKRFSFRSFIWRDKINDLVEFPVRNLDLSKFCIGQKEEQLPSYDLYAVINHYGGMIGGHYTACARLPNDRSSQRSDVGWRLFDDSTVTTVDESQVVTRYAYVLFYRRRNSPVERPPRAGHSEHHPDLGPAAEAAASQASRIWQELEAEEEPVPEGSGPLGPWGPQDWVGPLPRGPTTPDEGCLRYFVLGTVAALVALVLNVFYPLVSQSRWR
Method in brief: (§1)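 Values give the average log2 ratio of fragment to vehicle, assessed by unpaired t-test on global-median-normalised Spectronaut label-free quantities. Proteins needed ≥2 unique peptides. HEK293T lysate (495 µg per sample) was treated in triplicate with fragment at 200 µM or vehicle for 3 h and then with Biotin-Ahx-Ub-VS at 0.5 µM final for 1 h. Labelled DUBs were NeutrAvidin-enriched, digested and run by diaPASEF LC-MS/MS.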

USP22 = biological target: T2, USP22 (UniProt Q9UPT9)
T2 sequence (whole entry): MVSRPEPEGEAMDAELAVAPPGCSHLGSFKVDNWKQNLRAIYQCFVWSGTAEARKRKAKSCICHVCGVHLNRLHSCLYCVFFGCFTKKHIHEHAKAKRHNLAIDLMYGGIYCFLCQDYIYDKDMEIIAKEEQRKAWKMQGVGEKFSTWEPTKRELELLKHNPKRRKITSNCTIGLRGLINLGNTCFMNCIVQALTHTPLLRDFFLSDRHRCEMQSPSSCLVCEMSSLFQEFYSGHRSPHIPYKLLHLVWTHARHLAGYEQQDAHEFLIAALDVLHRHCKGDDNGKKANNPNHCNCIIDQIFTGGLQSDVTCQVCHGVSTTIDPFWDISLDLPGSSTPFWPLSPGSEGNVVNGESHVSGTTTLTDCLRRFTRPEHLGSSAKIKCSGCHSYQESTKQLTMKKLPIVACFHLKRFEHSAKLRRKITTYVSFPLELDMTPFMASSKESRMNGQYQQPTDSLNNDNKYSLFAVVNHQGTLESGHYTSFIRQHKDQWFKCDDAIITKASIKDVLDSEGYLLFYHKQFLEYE
Method in brief: as §1

USP24 = USP24 (UniProt Q9UPU5)
Method in brief: as §1

USP25 = biological target: T3, USP25 (UniProt Q9UHP3)
T3 sequence (whole entry): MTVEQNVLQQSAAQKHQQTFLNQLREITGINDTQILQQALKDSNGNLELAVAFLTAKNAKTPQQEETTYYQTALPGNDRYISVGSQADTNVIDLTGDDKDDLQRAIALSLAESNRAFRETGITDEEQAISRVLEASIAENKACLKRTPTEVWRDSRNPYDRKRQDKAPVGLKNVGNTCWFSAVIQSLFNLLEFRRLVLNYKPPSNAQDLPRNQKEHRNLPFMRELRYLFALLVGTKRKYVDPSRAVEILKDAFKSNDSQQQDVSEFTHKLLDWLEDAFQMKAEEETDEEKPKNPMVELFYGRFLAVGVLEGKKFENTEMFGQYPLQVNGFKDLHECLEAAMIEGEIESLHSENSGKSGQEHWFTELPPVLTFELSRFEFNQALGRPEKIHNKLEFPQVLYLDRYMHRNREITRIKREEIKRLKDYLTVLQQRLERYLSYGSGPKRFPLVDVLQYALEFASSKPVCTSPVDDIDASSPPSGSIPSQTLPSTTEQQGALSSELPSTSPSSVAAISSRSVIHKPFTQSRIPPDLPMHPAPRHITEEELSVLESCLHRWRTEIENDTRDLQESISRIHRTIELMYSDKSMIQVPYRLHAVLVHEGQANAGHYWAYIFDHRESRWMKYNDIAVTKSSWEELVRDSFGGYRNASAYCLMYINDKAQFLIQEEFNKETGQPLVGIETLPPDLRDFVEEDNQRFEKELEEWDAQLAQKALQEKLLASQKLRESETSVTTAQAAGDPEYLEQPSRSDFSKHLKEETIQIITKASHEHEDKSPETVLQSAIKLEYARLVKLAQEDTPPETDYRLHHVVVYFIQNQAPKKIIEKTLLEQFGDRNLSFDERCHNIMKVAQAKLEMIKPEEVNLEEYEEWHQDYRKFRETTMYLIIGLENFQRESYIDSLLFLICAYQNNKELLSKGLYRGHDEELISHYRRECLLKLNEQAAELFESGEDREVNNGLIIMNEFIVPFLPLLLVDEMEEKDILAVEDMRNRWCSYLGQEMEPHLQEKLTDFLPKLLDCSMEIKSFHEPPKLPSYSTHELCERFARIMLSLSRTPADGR
Method in brief: as §1

USP28 = biological target: T4, USP28 (UniProt Q96RU2)
T4 sequence (whole entry): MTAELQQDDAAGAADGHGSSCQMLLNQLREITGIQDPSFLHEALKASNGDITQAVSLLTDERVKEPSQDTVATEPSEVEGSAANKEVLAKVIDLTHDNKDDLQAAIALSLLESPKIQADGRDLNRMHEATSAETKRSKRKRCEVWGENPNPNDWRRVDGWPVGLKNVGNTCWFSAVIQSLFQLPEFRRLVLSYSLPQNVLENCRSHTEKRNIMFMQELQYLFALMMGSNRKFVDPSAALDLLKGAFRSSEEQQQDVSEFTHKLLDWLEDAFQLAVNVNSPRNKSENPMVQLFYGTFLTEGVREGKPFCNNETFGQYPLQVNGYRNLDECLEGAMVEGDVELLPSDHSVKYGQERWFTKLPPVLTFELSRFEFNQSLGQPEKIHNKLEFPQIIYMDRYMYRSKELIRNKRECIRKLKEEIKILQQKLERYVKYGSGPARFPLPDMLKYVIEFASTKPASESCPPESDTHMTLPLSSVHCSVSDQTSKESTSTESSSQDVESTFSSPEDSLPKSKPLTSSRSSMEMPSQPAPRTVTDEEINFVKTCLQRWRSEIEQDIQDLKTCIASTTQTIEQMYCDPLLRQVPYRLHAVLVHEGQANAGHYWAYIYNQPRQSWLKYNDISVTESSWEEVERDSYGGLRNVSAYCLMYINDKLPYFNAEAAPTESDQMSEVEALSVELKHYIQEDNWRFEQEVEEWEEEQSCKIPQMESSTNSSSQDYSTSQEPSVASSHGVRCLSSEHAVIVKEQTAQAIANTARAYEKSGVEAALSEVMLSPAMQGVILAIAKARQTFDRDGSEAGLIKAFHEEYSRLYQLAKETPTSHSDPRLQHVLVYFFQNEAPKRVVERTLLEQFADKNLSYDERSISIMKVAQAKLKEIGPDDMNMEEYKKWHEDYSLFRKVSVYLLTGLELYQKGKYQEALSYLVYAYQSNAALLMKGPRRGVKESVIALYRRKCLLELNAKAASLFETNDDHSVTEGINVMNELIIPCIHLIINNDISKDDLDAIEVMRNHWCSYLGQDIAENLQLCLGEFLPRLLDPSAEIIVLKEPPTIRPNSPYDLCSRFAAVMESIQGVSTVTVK
Method in brief: as §1

Measured: log2 ratio of Biotin-Ahx-Ub-VS probe labelling

Sequence of USP24 (Q9UPU5 whole entry): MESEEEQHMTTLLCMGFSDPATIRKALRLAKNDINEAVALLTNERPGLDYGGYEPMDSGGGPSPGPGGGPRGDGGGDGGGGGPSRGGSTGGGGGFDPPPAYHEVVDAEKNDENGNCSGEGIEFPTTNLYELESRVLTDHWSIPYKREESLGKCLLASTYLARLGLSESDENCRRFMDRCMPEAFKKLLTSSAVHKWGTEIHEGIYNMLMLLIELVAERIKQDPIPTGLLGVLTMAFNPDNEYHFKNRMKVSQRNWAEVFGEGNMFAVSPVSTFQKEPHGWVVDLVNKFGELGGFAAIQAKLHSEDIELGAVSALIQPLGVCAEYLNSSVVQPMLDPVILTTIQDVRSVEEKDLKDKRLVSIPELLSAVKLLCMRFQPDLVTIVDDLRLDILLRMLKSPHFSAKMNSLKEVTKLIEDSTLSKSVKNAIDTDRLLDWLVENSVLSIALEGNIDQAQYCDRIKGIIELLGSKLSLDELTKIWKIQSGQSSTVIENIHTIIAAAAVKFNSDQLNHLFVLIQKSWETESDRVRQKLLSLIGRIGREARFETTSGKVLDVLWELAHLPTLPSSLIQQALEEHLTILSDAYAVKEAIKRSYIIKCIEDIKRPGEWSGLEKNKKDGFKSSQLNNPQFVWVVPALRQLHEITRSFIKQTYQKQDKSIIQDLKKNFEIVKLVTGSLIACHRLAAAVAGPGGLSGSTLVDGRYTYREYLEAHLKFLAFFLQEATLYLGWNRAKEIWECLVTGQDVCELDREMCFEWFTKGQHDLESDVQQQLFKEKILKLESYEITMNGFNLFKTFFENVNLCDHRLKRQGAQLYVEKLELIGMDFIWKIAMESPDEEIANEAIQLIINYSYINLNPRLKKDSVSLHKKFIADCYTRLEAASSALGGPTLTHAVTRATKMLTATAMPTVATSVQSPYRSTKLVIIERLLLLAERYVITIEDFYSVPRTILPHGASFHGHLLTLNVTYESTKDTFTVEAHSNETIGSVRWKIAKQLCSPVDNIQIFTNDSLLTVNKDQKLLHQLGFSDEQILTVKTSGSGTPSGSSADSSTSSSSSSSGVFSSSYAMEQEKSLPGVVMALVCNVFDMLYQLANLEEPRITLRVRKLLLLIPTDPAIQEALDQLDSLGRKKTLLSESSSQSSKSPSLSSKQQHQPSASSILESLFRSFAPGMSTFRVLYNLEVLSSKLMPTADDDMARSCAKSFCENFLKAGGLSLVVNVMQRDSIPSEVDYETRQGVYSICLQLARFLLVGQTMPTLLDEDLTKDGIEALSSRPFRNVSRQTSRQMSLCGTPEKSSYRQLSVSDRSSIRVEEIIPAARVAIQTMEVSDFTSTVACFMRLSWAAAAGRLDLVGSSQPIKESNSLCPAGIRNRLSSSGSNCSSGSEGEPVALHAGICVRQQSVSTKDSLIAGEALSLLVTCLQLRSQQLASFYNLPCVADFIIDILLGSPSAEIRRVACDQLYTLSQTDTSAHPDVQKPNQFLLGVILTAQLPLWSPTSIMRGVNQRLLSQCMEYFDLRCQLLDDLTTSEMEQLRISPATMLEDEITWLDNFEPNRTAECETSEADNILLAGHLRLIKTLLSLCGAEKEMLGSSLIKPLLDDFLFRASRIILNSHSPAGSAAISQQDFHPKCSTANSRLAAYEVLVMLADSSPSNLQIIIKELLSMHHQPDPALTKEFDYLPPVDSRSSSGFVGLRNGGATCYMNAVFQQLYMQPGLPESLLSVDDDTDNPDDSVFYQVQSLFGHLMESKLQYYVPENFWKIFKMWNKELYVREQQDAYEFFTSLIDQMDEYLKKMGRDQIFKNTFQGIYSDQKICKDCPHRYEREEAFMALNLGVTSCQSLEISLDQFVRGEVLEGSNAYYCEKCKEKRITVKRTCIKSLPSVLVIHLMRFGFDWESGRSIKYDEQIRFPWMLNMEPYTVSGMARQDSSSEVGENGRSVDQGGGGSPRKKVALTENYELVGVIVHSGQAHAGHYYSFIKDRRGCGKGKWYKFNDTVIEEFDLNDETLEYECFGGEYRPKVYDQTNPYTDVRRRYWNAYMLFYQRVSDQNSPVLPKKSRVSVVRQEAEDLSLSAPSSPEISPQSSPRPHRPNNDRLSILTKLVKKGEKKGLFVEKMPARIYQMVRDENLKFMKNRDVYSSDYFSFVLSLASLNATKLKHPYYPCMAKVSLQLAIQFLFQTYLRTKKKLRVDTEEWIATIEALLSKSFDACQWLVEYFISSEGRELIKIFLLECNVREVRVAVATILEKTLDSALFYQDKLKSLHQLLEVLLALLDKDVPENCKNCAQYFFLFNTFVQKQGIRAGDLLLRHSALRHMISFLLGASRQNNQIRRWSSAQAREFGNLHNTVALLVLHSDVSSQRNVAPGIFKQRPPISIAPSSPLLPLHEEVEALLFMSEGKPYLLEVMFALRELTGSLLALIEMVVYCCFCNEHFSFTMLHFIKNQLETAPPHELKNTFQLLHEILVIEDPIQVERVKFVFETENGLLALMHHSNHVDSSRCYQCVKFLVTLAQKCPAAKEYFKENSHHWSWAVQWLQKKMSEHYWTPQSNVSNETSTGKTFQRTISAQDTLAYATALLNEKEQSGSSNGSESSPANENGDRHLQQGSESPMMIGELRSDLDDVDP

O=C(CCl)N1CCC(C(=O)N2CCCC2)CC1
inactive: USP19 -0.228 | USP22 0.0347 | USP24 -0.075 | USP25 -0.128 | USP28 -0.299
